Here are results for four molecules from PubChem BioAssay.

The source made the active and inactive calls. Unless noted, no rule for the calls is given here.

Experiment [1] concerns Wnt5a (protein binding on small-molecule microarray). Nature of the experiment: small molecules binding Wnt5a protein – biophysical, small-molecule microarray, 635/667 nm fluorescence, primary screen (AID 1142).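 Also: fluorescence read at 667 nm with signal to noise per printed feature.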 The settings on record: 635 nm fluorescence, higher = more signal.
Experiment [2] can be described thus: ATP-based viability of Huh7 replicon cells – cell-based, CellTiter-Glo luminescence, basal, 48 h, cytotoxicity control for HCV replication inhibitor project, primary screen (AID 1143).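 Also: Huh7 hepatoma cells carrying a hepatitis C replication reporter with no stimulus; test concentration not given here.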 Particulars: higher = more signal, called active from +8 up or from −8 down.
The nature of experiment [3]: Pseudomonas biofilm growth suppression – PAO1 strain, BacTiter-Glo luminescence, LB-PBS, primary screen (AID 1144). Particulars: P. aeruginosa PAO1 biofilm, 12 h, higher = more signal.
Experiment [4] can be described thus: basal CRE-LacZ reporter activity in PC12 – cell-based, unstimulated, primary screen (AID 1145). Particulars: no forskolin, luminescence, 4.5 h, higher = more signal, called active from +8 up or from −8 down.
Experiment [5] in a line: forskolin-driven CRE-LacZ activity in PC12 – cell-based, CRE-LacZ reporter, forskolin-stimulated, primary screen (AID 1146).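 Also: PC12 cells with 6xCRE LacZ reporter stimulated by forskolin 10 µM; beta-galactosidase reporter signal reflecting CREB driven transcription.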 Particulars: luminescence, 4.5 h, higher = more signal, called active from +8 up or from −8 down.
Experiment [6] has as its target Streptavidin (Streptomyces avidinii) (UniProt P22629). In words: compounds binding control protein streptavidin – biophysical, small-molecule microarray, 635/667 nm fluorescence, artefact control for SMM compound annotation, primary screen (AID 1147).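 Also: signal reflects streptavidin binding to arrayed compounds as a control protein.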 Particulars: higher = more signal.
The nature of experiment [7]: probe aInhba binding on compound microarray – biochemical, small-molecule microarray, 635/667 nm fluorescence, primary screen (AID 1148).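 Also: score merges 667nm spot fluorescence with signal-to-noise for antibody binding to printed compounds.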 Particulars: higher = more signal.
In experiment [8] the target is Torsin-1A (Homo sapiens) (UniProt O14656). In words: TOR1A wild-type binding on microarray – cell lysate, small-molecule microarray, lysate, 635/667 nm, primary screen (AID 1149). The settings on record: COS7 hTOR1A-WT lysate, 635 nm fluorescence, higher = more signal.
For experiment [9] the target is unchanged. Nature of the experiment: torsin A mutant lysate binding on microarrays – cell lysate, small-molecule microarray, COS7 lysate, 635/667 nm fluorescence, primary screen (AID 1150).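 Also: score pools 667 nm emission and signal to noise measuring lysate protein binding.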 Particulars: COS7 hTOR1A mutant lysate, 635 nm fluorescence, higher = more signal.
Experiment [10] concerns Sonic hedgehog protein (Shh). In words: Sonic hedgehog microarray binding compounds – biochemical, small-molecule microarray, 635/667 nm fluorescence, primary screen (AID 1151).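 Also: Shh protein binding to compounds spotted on small-molecule microarray slides; score combines spot fluorescence intensity with signal-to-noise across triplicate slides.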 Particulars: 635 nm fluorescence, higher = more signal.
A short description of experiment [11]: optical density shifts of acrAB sulA E. coli – strain DRC41, OD650, 48 h, E. coli filamentation inducer project, primary screen (AID 1152).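 Also: E. coli MC1000 strain DRC41 lacking acrAB efflux pump and sulA.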 The settings on record: higher = more signal, called active from +8 up or from −8 down.
Experiment [12] in a line: probe aLefty1 binding on compound microarray – biochemical, small-molecule microarray, 635/667 nm fluorescence, primary screen (AID 1153).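 Also: score merges spot fluorescence with signal-to-noise ratio from the scanned slide images.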 The settings on record: higher = more signal.
Experiment [13] in a line: plasmodial surface anion channel blockers, osmotic lysis – cell-based, P. falciparum Indochina, OD700, 1 h, primary screen (AID 1154). The settings on record: P. falciparum Indochina infected RBC osmotic lysis, higher = more signal, called active from +8 up or from −8 down.
A short description of experiment [14]: plasmodial surface anion channel blockers, osmotic lysis – cell-based, P. falciparum Indochina, OD700, 2 h, primary screen (AID 1155).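 Also: lysis reports solute entry through the parasite surface anion channel PSAC.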 Particulars: P. falciparum Indochina infected erythrocytes, higher = more signal, called active from +8 up or from −8 down.
The nature of experiment [15]: changes in parasitized red cell lysis, either direction – P. falciparum Indochina, OD700, 3 h, PSAC antagonist project, primary screen (AID 1156). Particulars: P. falciparum-infected erythrocytes, osmotic lysis, higher = more signal, called active from +8 up or from −8 down.
A short description of experiment [16]: plasmodial surface anion channel blockers, osmotic lysis – cell-based, P. falciparum Indochina, OD700, 18 h, primary screen (AID 1157). The settings on record: P. falciparum Indochina infected erythrocytes, osmotic lysis OD700, 18 h; higher = more signal, called active from +8 up or from −8 down.
A short description of experiment [17]: S6 kinase pathway phospho-S6 level changes – cell-based, A549, cytoblot, luminescence, serum-stimulated, primary screen (AID 1158).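 Also: serum-stimulated A549 lung adenocarcinoma cells; signal is phosphorylated S6 detected by cytoblot immunostaining with HRP secondary.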 Particulars: 5 h, higher = more signal.
The target of experiment [18] is NADPH oxidase 2 (Homo sapiens) (UniProt P04839). In words: compounds shifting NOX2 Amplex Red fluorescence – cell-based, HEK293-NOX2, PMA-stimulated, NOX inhibitor project, primary screen (AID 1159). Also: test concentration not given here. The settings on record: 45 min, higher = more signal, called active from +8 up or from −8 down.
Experiment [19] has as its target NADPH oxidase 4 (Homo sapiens) (UniProt Q9NPH5). In words: compounds shifting NOX4 Amplex Red fluorescence – cell-based, HEK293-NOX4, tetracycline-induced, NOX inhibitor project, primary screen (AID 1160). Particulars: HEK293-NOX4, Amplex Red H2O2 fluorescence, 45 min; higher = more signal, called active from +8 up or from −8 down.
Experiment [20] deals with NADPH oxidase 5 (Homo sapiens) (UniProt Q96PH1). Nature of the experiment: compounds shifting NOX5 Amplex Red fluorescence – cell-based, HEK293-NOX5, NOX inhibitor project, primary screen (AID 1161). Particulars: HEK293-NOX5, ionomycin, 45 min, higher = more signal.
NADPH oxidase 5 (Homo sapiens), sequence (Q96PH1 whole entry, looked up): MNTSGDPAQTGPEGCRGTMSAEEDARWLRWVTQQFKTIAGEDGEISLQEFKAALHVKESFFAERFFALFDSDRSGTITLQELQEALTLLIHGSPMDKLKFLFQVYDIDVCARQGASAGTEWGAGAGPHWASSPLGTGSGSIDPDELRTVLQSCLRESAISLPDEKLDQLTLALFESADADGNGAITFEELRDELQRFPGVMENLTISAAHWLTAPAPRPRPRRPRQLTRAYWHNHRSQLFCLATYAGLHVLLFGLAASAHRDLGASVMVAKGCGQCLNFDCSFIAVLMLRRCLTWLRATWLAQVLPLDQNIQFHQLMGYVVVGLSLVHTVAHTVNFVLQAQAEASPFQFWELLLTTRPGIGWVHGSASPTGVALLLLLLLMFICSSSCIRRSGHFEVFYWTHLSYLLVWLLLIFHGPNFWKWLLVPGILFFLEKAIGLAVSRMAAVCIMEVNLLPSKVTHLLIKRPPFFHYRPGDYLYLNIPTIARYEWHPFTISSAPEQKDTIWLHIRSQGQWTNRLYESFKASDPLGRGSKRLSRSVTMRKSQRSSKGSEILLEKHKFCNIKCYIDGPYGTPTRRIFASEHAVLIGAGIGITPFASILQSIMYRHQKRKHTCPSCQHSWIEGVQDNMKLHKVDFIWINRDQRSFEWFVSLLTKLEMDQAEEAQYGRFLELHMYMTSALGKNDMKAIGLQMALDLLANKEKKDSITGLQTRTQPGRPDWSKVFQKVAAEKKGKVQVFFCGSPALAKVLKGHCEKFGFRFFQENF

Streptavidin (Streptomyces avidinii), sequence (P22629 whole entry, looked up): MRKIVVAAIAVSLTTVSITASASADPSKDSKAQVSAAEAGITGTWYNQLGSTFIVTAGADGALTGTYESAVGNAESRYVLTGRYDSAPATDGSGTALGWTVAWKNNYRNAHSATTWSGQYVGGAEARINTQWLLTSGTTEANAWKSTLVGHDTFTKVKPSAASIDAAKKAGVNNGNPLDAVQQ
NADPH oxidase 2 (Homo sapiens), sequence (P04839 whole entry, looked up): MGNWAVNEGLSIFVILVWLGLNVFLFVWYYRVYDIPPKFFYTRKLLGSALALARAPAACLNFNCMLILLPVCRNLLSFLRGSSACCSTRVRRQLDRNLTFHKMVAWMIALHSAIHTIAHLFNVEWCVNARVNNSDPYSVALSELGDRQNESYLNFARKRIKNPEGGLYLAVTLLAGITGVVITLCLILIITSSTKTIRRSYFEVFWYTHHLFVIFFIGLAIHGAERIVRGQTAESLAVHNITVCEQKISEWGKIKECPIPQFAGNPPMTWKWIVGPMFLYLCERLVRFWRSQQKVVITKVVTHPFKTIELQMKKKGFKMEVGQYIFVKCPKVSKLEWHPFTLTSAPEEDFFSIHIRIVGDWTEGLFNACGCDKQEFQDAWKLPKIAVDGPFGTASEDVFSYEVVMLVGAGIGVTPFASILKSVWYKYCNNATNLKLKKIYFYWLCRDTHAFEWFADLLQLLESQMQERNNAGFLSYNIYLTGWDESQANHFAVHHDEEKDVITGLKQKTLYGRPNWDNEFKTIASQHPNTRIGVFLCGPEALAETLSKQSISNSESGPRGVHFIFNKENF
Torsin-1A (Homo sapiens), sequence (O14656 whole entry, looked up): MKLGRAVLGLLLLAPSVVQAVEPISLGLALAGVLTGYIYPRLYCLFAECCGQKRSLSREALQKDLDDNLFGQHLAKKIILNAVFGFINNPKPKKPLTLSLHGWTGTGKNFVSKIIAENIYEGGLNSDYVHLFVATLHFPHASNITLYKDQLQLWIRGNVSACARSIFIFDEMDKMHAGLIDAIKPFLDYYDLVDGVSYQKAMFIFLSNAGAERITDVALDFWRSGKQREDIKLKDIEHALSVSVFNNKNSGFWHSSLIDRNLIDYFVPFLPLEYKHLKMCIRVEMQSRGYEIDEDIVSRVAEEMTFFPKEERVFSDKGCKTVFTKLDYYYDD
NADPH oxidase 4 (Homo sapiens), sequence (Q9NPH5 whole entry, looked up): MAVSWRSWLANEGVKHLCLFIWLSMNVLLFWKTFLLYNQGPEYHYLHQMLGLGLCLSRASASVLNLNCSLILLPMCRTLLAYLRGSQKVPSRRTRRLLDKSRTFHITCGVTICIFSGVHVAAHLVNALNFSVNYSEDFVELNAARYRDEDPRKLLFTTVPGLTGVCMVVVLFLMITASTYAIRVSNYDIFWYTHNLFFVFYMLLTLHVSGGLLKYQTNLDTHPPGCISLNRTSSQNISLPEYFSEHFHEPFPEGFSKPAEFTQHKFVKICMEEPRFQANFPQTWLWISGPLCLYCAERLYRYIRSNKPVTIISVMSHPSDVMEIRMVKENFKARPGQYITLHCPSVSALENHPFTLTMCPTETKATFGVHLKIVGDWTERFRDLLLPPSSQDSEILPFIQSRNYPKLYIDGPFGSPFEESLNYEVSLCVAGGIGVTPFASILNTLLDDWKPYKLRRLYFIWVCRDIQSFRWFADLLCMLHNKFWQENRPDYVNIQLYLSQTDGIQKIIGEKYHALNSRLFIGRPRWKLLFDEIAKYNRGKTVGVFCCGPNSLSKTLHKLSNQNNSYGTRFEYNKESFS

Consider `O=C1O[C@H](c2ccccc2)[C@H](c2ccccc2)N2[C@H]1[C@@H](C(=O)O)[C@]1(C(=O)Nc3ccc(C#CC4(O)CCCCCC4)cc31)[C@H]2c1ccccc1OCCO`, for which the composite z-score was 0.455 in experiment [1]; 1.41 in experiment [6]; 0.397 in [7]; 0.541 in the experiment with Torsin-1A (Homo sapiens) [8]; -0.462 with Torsin-1A (Homo sapiens) [9]; 0.721 in experiment [10]. In addition, in experiment [12], the composite z-score is 0.708. Further, the z-score in experiment [2] is -2.05 (inactive); in experiment [3], 1.27 (inactive); in experiment [4], 17.9 (active); in experiment [5], 21.5 (active); in experiment [11], 0.782 (inactive); in experiment [13], -2.1 (inactive). Also, the z-score in experiment [14] was -0.922 (inactive); in experiment [15] it was -14.7 (active); in experiment [16], -0.743 (inactive); in experiment [17] it was 0.364; in [18], 2.49 (inactive); in [19], -1.56 (inactive). In addition, the z-score in [20] is -1.32.

As for `CC(C)N1CC=CC23O[C@@H]4/C=C\CCCOC(=O)C4[C@H]2C(=O)N(C(C)CO)[C@@H]3C1=O` (stereo not given in full), the composite z-score was -0.603 in [1]; -0.938 in [6]; -0.176 in [7]; -2.23 with Torsin-1A (Homo sapiens) [8]; -0.913 with Torsin-1A (Homo sapiens) [9]; -0.413 in experiment [10]. In experiment [12], this molecule registered a composite z-score of -0.195. For the same molecule, the z-score in [2] is 0.282 (inactive); in experiment [3] it was -2.11 (inactive); in [4], -1.58 (inactive); in experiment [5], -0.869 (inactive); in [11], 2.12 (inactive); in [13] it was 1.2 (inactive). The z-score in experiment [14] was 0.0831 (inactive); in experiment [15], 1.07 (inactive); in experiment [16], 0.429 (inactive); in experiment [17], 0.979; in experiment [18], 0.667 (inactive); in experiment [19], 0.142 (inactive). Besides, in experiment [20], the z-score came out at 0.883.

Take `C=C(COC)C(=O)CC[C@H](OC(C)=O)c1ccc(CO)o1`: the composite z-score in experiment [1] is -0.0261; in experiment [6] it was -0.0888; in [7], -0.101; in the experiment with Torsin-1A (Homo sapiens) [8], -0.675; with Torsin-1A (Homo sapiens) [9] it was -0.337; in [10], 1.55. Moreover, the composite z-score in [12] is -0.0061. Further, the z-score in experiment [2] is -2.28 (inactive); in experiment [3], -0.824 (inactive); in experiment [4] it was -0.0884 (inactive); in [5] it was 0.464 (inactive); in experiment [11], 0.82 (inactive); in experiment [13], 0.421 (inactive). Moreover, the z-score is 0.112 (inactive) in [14]; -0.0728 (inactive) in experiment [15]; -1.12 (inactive) in [16]; 0.555 in [17]; -1.04 (inactive) in [18]; -0.207 (inactive) in [19]. In addition, the z-score in experiment [20] was -1.31.

As for `O=C(c1ccccc1)N1Cc2ccccc2C[C@@]2(N=C(c3ccc(OCCCO)cc3)O[C@H]2c2ccccc2)C1=O`, the composite z-score in experiment [1] was determined as 1.27; in experiment [6], 0.491; in [7], 0.0658; with Torsin-1A (Homo sapiens) [8] it was 0.881; in the experiment with Torsin-1A (Homo sapiens) [9], 1.06; in [10], 2.19. This molecule had a composite z-score in experiment [12] of 0.149. Further, the z-score in [2] is -4.73 (inactive); in experiment [3], -0.191 (inactive); in experiment [4], 0.904 (inactive); in experiment [5] it was -1.12 (inactive); in experiment [11], -0.702 (inactive); in experiment [13] it was 6.6 (inactive). Besides, the z-score in experiment [14] was 1.66 (inactive); in experiment [15], 2.54 (inactive); in experiment [16] it was 0.937 (inactive); in experiment [17], -0.221; in experiment [18], 1.21 (inactive); in [19], -0.172 (inactive). In addition, the z-score in experiment [20] was -0.693.
